Assay results as given in the supplement of paper PMC6555819.

Key:
Test in all cases: PBM binding z-score (relative to random genomic background probes); higher = stronger binding; sequences stand for … in GC…GCGATTGACAGCGTAGAATGAAGG
[1] = tested on: FXR:RXRa (NR concentration 270 nM, RXRa partner concentration 90 nM)
In short: (§1)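 Binding z-scores were set against random background probes. The data came from custom Agilent 4×180K protein-binding microarrays carrying double-stranded probes with 34-nt variable regions, incubated 1 h with ligand-free nuclear receptor dimers. Partner-specific antibodies detected binding, and scanned fluorescence was regression-normalized.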

[2] = tested on: LXRa:RXRa (NR concentration 270 nM, RXRa partner concentration 90 nM)
In short: as §1

[3] = tested on: LXRa homodimer (NR concentration 270 nM)
In short: as §1

[4] = tested on: LXRb:RXRa (NR concentration 270 nM, RXRa partner concentration 90 nM)
In short: as §1

[5] = tested on: LXRb homodimer (NR concentration 270 nM)
In short: as §1

[6] = tested on: PPARa:RXRa (NR concentration 270 nM, RXRa partner concentration 90 nM)
In short: as §1

[7] = tested on: PPARg:RXRa (NR concentration 180 nM, RXRa partner concentration 90 nM)
In short: as §1

[8] = tested on: PPARg:RXRa 270nM:90nM, anti-RXR (NR concentration 270 nM, RXRa partner concentration 90 nM)
In short: as §1

[9] = tested on: PPARg:RXRa 30nM:10nM, anti-RXR (NR concentration 30 nM, RXRa partner concentration 10 nM)
In short: as §1

[10] = tested on: PPARg:RXRa 90nM:30nM, anti-RXR (NR concentration 90 nM, RXRa partner concentration 30 nM)
In short: as §1

[11] = tested on: PPARg:RXRa DBDmut IVT, anti-RXR (DBD mutation: RXRa K156A/R161A, NR concentration 270 nM, RXRa partner concentration 90 nM)
In short: as §1

[12] = tested on: PPARg:RXRa IVT, anti-PPARg (NR concentration 270 nM, RXRa partner concentration 90 nM)
In short: as §1

[13] = tested on: PPARg DBDmut:RXRa IVT, anti-PPARg (DBD mutation: PPARg1 K132A/R137A, NR concentration 270 nM, RXRa partner concentration 90 nM)
In short: as §1

[14] = tested on: PPARg DBDmut IVT, anti-PPARg (DBD mutation: PPARg1 K132A/R137A, NR concentration 270 nM)
In short: as §1

[15] = tested on: PPARg homodimer (NR concentration 180 nM)
In short: as §1

[16] = tested on: PXR:RXRa (NR concentration 270 nM, RXRa partner concentration 90 nM)
In short: as §1

[17] = tested on: PXR homodimer (NR concentration 270 nM)
In short: as §1

[18] = tested on: RARa:RXR (NR concentration 270 nM, RXRa partner concentration 90 nM)
In short: as §1

[19] = tested on: RARa homodimer (NR concentration 270 nM)
In short: as §1

[20] = tested on: RARb:RXRa (NR concentration 270 nM, RXRa partner concentration 90 nM)
In short: as §1

Sequence	PBM binding z-score [1]	PBM binding z-score [2]	PBM binding z-score [3]	PBM binding z-score [4]	PBM binding z-score [5]	PBM binding z-score [6]	PBM binding z-score [7]	PBM binding z-score [8]	PBM binding z-score [9]	PBM binding z-score [10]	PBM binding z-score [11]	PBM binding z-score [12]	PBM binding z-score [13]	PBM binding z-score [14]	PBM binding z-score [15]	PBM binding z-score [16]	PBM binding z-score [17]	PBM binding z-score [18]	PBM binding z-score [19]	PBM binding z-score [20]
ATCTCTAGGTAACAAGTTCAGTGCAAGAGAGGAC	0.558	0.749	0.739	0.611	0.89	1.5	1.32	1.86	0.692	1.45	3.44	2.92	1.24	1.13	1.36	1.87	2.67	0.985	1.05	1.69
ACTATTAGTTAAGACGAGGGCAACCGATAGGTTG	0.44	0.122	0.165	0.211	0.232	0.271	0.646	-0.109	-0.17	-0.186	-0.356	0.422	0.81	0.924	0.44	0.642	0.645	0.641	1.02	0.967
GCAGACAGGTGAAACGTAGGTAACTCAGGGTGGC	-0.116	0.0027	-0.589	-0.409	-0.785	0.799	0.792	0.526	-0.444	-0.0243	1.69	0.679	-0.482	-0.518	-0.211	-0.374	-0.933	0.315	-0.166	0.76
CGACCAAGGTGAACAAGGTCGTTGATTACTATTC	1.09	1.16	-0.248	1.83	-0.531	2.54	1.27	1.29	-0.0265	0.643	1.95	2.6	-0.104	-0.33	0.615	2.45	1.03	1.99	0.125	2.22
TCTTGTAGATGAGCAGGTTAAGAAAGCTGGCCAA	-0.174	-0.248	-0.441	-0.166	-1.02	0.327	-0.56	0.706	1.86	1.32	0.934	-0.183	-0.514	0.12	0.00499	0.02	-0.92	0.211	-0.441	-0.439
CGAACTAGGTCAGATCAGGACAGTGAAGGATGAT	2.96	0.93	-0.182	0.466	-0.387	3.07	5.57	4.64	1.82	3.82	7.59	7.23	0.934	0.164	1.18	1.83	0.129	1.19	-0.0983	3.17
CGTAGTTGGTCAAGGTCACACACGCTATAGGTAC	4.12	3.72	1.39	3.6	0.592	4.13	3.4	3.54	1.47	2.64	1.92	3.93	0.825	0.313	2.32	4.02	1.11	4.18	1.01	4.18
ACTACTAGTTGAGACGAGGGCAACCGATAGGTTG	0.166	-0.245	-0.365	-0.0617	-0.193	0.173	0.721	0.0309	-0.149	-0.0878	0.0475	0.419	0.298	0.0425	0.265	1.22	0.4	0.775	0.103	0.93
CATACAGGGTCAGCTACGCCAGAGTAGGGACGGC	4.39	3.1	0.0565	2.3	0.562	4.28	3.26	3.22	0.875	2.03	1.11	2.35	0.652	1.25	1.54	2.22	-0.0173	3.27	0.771	3.99
TTACCAAGGTGAGAGGTCGTTGATGCACGCCTTG	1.86	1.62	0.0582	1.46	-0.758	3.59	6.22	6.4	4.84	6.5	1.49	4.04	0.616	0.0764	1.63	2.47	0.681	3.06	-0.505	2.33
CCTACTGGGCCAAAAACGTCATTGATGCCGATAA	-0.178	-0.282	-0.294	-0.357	-0.478	0.119	0.525	1.02	-0.141	0.509	2.89	2.22	-0.472	-0.737	0.2	-0.35	-0.449	-0.17	-0.624	-0.163
CAAACTAGGTCAAGGACAAAGTCGGTTTGTGCCA	3.65	2.54	0.38	1.43	0.178	4.59	7.75	6.74	4.87	6.38	8.57	8.47	0.998	1.42	2.03	1.6	0.0226	1.91	-0.478	4.15
ACTCGGAGGACAAAGGTCAGAGCAACGCCAGTGA	4.23	4.45	1.56	3.47	0.134	5.14	7.86	7.16	6.17	7.18	0.873	3.67	0.771	-0.247	2.78	3.99	0.422	5.03	0.859	4.58
CCTACTGGGCCACGAAAGGTCATTGGTTCAGTGA	3.88	5.26	5.57	4.37	0.215	4.79	4.66	4.86	2.43	4.48	5.54	5.88	-0.165	-0.319	3.95	5.47	3.04	5.74	0.693	3.96
ACTAACGGGTCAACGAGGTTATAGCACGCGTATA	6.32	4.49	0.715	3.82	0.313	5.19	4.64	4.34	1.48	2.98	1.94	3.19	1.38	1.31	2.63	4.96	2.39	5.01	0.559	3.91
ATCGAAAGGACGAAGGTGAGTATACCCACCCGAA	-0.0229	0.0207	-0.291	-0.347	-0.118	-0.0423	1.05	0.837	0.489	0.641	-0.74	0.283	-0.404	-0.244	0.0409	0.00854	-0.3	-0.0536	0.0942	1.17
CCGACTGGGACAAAGGTTACCATACTCAGTACGA	0.993	1.51	0.114	1.8	-0.631	4.69	9.69	8.78	8.13	10.5	3.26	5.21	0.234	0.111	1.47	1.51	-0.265	2.39	0.207	2.03
CTTCGGAGGACAGAAGGTCAGAGCTGTCCGCTTT	1.6	1.84	-0.0247	0.975	-0.772	1.85	-0.0897	1.07	-0.905	0.484	0.227	0.203	-0.826	-2.02	1.51	1.56	-0.691	2.18	-0.152	3.17
GATCCAGGGTCAAGGCCAGAGTACGCGTATTGAT	6.77	4.23	-0.34	3.91	-0.536	5.78	5.86	5.78	2.2	4.41	2.29	3.75	0.299	0.301	2.21	4.33	0.0901	5.29	0.437	4.49
ATCTCTAGGTAACAAGTTCAGGGAAAGAGAGGAC	1.08	1.19	0.665	1.09	1.23	1.97	1.74	2.3	1.06	1.99	3.5	3.06	1.15	2.01	1.61	1.74	1.82	1.32	1.58	1.69
GCTGCTAGGTCAGGTTGGTCAGCTAGCGGGTACG	1.15	0.736	-0.0466	0.193	-0.466	1.36	-0.0149	0.792	-0.603	0.329	2.9	1.88	-0.638	-1.03	0.481	0.0467	-1.01	0.604	-0.467	3.38
CAAACTACGTCACAGAGGTCAAAGTCCGTGCGTA	4.81	5.44	5.72	5.02	1.87	5.12	3.52	4.59	1.9	3.91	0.625	2.48	1.33	0.372	2.66	5.74	2.1	5.74	1.25	3.98
ATAGCAAGGTGATCGTGAGGTCGTTGATACTAAC	1.34	0.986	0.104	0.673	-0.808	1.47	0.359	0.22	0.0107	-0.0753	0.118	0.727	0.619	0.253	0.565	2.62	0.543	1.98	-0.0537	1.16
CCTTTCGGGTCACTCCAGGTTATAGCATCGGAGT	4.95	7.32	2.02	5.17	0.836	4.58	3.15	3.78	1.09	2.75	2.65	3.53	0.307	-0.494	2	4.94	0.803	3.73	0.474	4.01
CAAACTAGGTGACGAAAGGTCAAAGTCGAATGAC	5.48	6.5	5.58	5.5	2.04	6.16	8.73	7.47	4.53	7.2	8.02	7.93	1.7	2.14	4.87	5.93	1.38	6.62	1.88	4.82
CCTAGCAGGCCAATCTGGGTCACTCAAGGCTTGA	1.5	1.42	-0.498	0.851	-1.04	3.1	1.69	2.6	-0.232	1.52	4.72	5.12	-1.06	-0.836	0.786	0.995	-0.679	1.17	-0.672	1.58
TCTAGTTCGTCAAAGGTCACACACTCGAAATGCG	6.15	6.02	4.48	5.55	1.9	5.99	5.62	6.47	5.73	6.28	2.89	3.87	2.7	1.85	3.82	6.15	2.25	6.52	3.27	5.24
TCTATTAGTTGATTAGGGCAAACGAAACAGCGGA	0.336	0.43	0.307	0.724	0.369	0.691	0.317	1.62	3.24	2.29	1.88	1.04	0.889	1.04	0.195	0.343	0.106	0.325	0.996	0.708
